# ± gives the standard deviation of the averaged measurements. Whole data set: some 33,000 sequences, median “E-score (rank enrichment, -0.5 to 0.5)” near -0.0028, cut for the highest 2% near 0.23. Only a selection was taken, and the highest values are over-represented in it overall.
# Tested on: 2Sb-muMax20 (muMax20 with two 1,3-bis(methyl)benzene Cys staples, A13C/A17C and Q88C/A92C, C-terminal Lys)
# Test: PBM 8-mer E-score (E-score (rank enrichment, -0.5 to 0.5)); higher = stronger preferential binding
# Description: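 Protein binding microarray (universal PBM chip covering all 10-mers in fixed probe flanks) with chemically synthesized human Max(13-93) bHLH-LZ analogs (not full-length Max) bearing noncanonical residues (hArg, Tha, Aib, Nle at 65) and aromatic Cys staples. Read-out per 8-mer (and its reverse complement): E-score (rank-based enrichment, -0.5 to 0.5) and Z-score of median probe intensity.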
row,Sequence,PBM 8-mer E-score
1,ACACCCTC,0.0661 ± 0.073
2,CAAAGCAA,0.173 ± 0.058
3,ACTGTATA,0.236 ± 0.042
4,AATGTATA,0.269 ± 0.02
5,AATTTATA,0.248 ± 0.02
6,GTGGGGAA,0.293 ± 0.012
7,ATGTCTGC,-0.0456 ± 0.036
8,CGGGATTA,0.032 ± 0.017
9,CTGGGGTA,0.179 ± 0.0054
10,AACCACGA,0.068 ± 0.082
11,ACCCCGAT,0.136 ± 0.042
12,ATATTAGA,0.245 ± 0.0043
13,ATATAACA,0.126 ± 0.0091
14,AGTTAATA,0.184 ± 0.015
15,AGGCGAGG,0.0445 ± 0.00056
16,ATATAACC,0.16 ± 0.041
17,ATTTTTAC,0.127 ± 0.05
18,GCTACCCC,-0.0378 ± 0.075
19,CTTCATAC,0.0955 ± 0.029
20,AACGATTG,-0.048 ± 0.0011
21,ATCATAAG,0.217 ± 0.062
22,GAATAAAA,0.0229 ± 0.074
23,AATCACGA,-0.0273 ± 0.0012
24,ACCTTCAC,0.016 ± 0.0064
25,AATGGCGG,-0.0858 ± 0.063

row,Sequence,PBM 8-mer E-score
1,ATTGGTTC,0.0837 ± 0.026
2,ACAGGACA,-0.0877 ± 0.075
3,ATGATTAA,-0.061 ± 0.032
4,ACAGCAAA,0.0417 ± 0.047
5,ATCGCGAT,0.255 ± 0.036
6,ACAAACTA,0.152 ± 0.048
7,AAATACCT,0.11169 ± 4.2e-05
8,CTCCTTGC,-0.0809 ± 0.064
9,AATATATA,0.162 ± 0.015
10,CTTAGGCA,-0.203 ± 0.024
11,CGACCAAG,-0.128 ± 0.0088
12,AGTTAATG,0.232 ± 0.025
13,ATATAAGA,0.249 ± 0.011
14,AACCCTCC,-0.0982 ± 0.073
15,CCTGTATA,0.109 ± 0.011
16,CATTGCCA,-0.0459 ± 0.045
17,ATGAATGC,0.164 ± 0.06
18,AAGGGGCG,0.0188 ± 0.025
19,GTATATAA,0.119 ± 0.015
20,TATTAATA,0.296 ± 0.027
21,ATGTAGAG,0.0764 ± 0.027
22,GTATACAC,0.0536 ± 0.025
23,CCGACAGG,-0.121 ± 0.008
24,CGGATTTA,-0.0345 ± 0.005
25,CCTTGTTA,0.281 ± 0.032

row,Sequence,PBM 8-mer E-score
1,GATGGCAC,0.03519 ± 8.5e-05
2,GACTACTA,0.123 ± 0.086
3,GCCCCCCC,-0.18 ± 0.13
4,AGCGCTCG,-0.0768 ± 0.062
5,AATGGTAT,0.157 ± 0.044
6,CGGCTGAG,-0.16 ± 0.018
7,CAAGGGGG,-0.105 ± 0.048
8,ATCATAAT,0.232 ± 0.024
9,GCCACCGA,-0.191 ± 0.0059
10,GTGGAGCA,-0.0959 ± 0.032
11,CCGATCAG,-0.247 ± 0.028
12,GCTCTCTA,-0.0575 ± 0.015
13,CTTGTGTA,0.116 ± 0.033
14,GGTTTAAC,-0.0252 ± 0.0077
15,GGAAGTAA,0.262 ± 0.0039
16,TCAGCCGA,-0.258 ± 0.094
17,AAGATACA,0.245 ± 0.033
18,CGGAATGA,-0.065 ± 0.018
19,AAATAATG,0.2315 ± 0.002
20,CAATAAAA,0.284 ± 0.016
21,TAATTGCA,0.178 ± 0.022
22,ATATCCGC,-0.0334 ± 0.094
23,GCCTGAGC,-0.218 ± 0.037
24,GACATTAA,0.0446 ± 0.036
25,ACCCCAGG,-0.107 ± 0.067

row,Sequence,PBM 8-mer E-score
1,CAGTCCTC,0.00033 ± 0.011
2,AACGACAT,0.126 ± 0.076
3,CATCAATA,0.0338 ± 0.066
4,ATAATGGA,0.185 ± 0.0033
5,GGACTCAA,-0.0969 ± 0.07
6,AGGAATGA,0.00801 ± 0.012
7,TCACGTGA,0.439 ± 0.033
8,ATGCGAGC,0.00876 ± 0.045
9,CCCGAAAA,0.0645 ± 0.051
10,CCTCATTC,0.0874 ± 0.052
11,GTATTTTA,0.0366 ± 0.0083
12,AACCCACT,0.059 ± 0.037
13,CACCCCCA,-0.148 ± 0.025
14,AATCCCAT,0.185 ± 0.057
15,CGACGCAG,-0.238 ± 0.017
16,CGATCAGA,-0.199 ± 0.015
17,AATGGACA,0.0255 ± 0.059
18,CACAAGTC,-0.0773 ± 0.025
19,ACATGTTA,0.2525 ± 0.0013
20,ACGTGGAT,0.207 ± 0.043
21,AATAGTTC,0.0849 ± 0.052
22,ACCTTCCG,0.156 ± 0.054
23,AAAGGAGA,0.102 ± 0.13
24,AATTTATG,0.238 ± 0.043
25,AATACAAG,0.243 ± 0.066

row,Sequence,PBM 8-mer E-score
1,ATAGCAAT,0.234 ± 0.05
2,CGTCCGTC,-0.11 ± 0.051
3,CACCAGAA,-0.00913 ± 0.061
4,CTCCAATA,0.0951 ± 0.05
5,ATATATTA,0.241 ± 0.036
6,CTGTTTTA,0.24 ± 0.013
7,AGCGCCTG,-0.212 ± 0.01
8,CAACATGC,-0.00139 ± 0.11
9,ACACATAT,0.124 ± 0.021
10,ACGTATGA,0.127 ± 0.02
11,ACGTGATA,0.244 ± 0.05
12,CAAAACGA,0.103 ± 0.0049
13,GGATGCCA,-0.0771 ± 0.0063
14,CACCCCAG,0.262 ± 0.015
15,AAGGGTGG,0.0428 ± 0.051
16,AATGAAGT,0.238 ± 0.026
17,TTATTAAA,0.0933 ± 0.013
18,CCCTCCCA,0.325 ± 0.076
19,TACATACA,0.235 ± 0.031
20,CCGTGTTA,0.0249 ± 0.014
21,TGTTATAA,0.261 ± 0.021
22,CACCTATG,-0.067 ± 0.015
23,AAACGATA,0.0414 ± 0.058
24,CCTTCACA,0.298 ± 0.014
25,ACACGAGG,0.0366 ± 0.063

row,Sequence,PBM 8-mer E-score
1,ACTCACAA,0.124 ± 0.028
2,ATGAGGGA,0.191 ± 0.062
3,CACCCCAC,0.319 ± 0.067
4,CTGTCTCC,-0.098 ± 0.04
5,GTTGTCCA,0.00715 ± 0.051
6,CCTTTTTC,0.0688 ± 0.1
7,TGGGATAA,0.0797 ± 0.017
8,AAGGCACG,0.076 ± 0.023
9,GCTAAAGA,0.0447 ± 0.088
10,GCACGTAC,0.0889 ± 0.026
11,AGGTAGCG,-0.0415 ± 0.0036
12,CGTTAACA,0.0451 ± 0.018
13,GATAATCA,0.188 ± 0.037
14,CAATTGGG,0.233 ± 0.044
15,GTGTAGTA,0.125 ± 0.052
16,GACTTCAC,-0.0215 ± 0.052
17,GACCAGCA,0.0345 ± 0.019
18,ACTGAGAA,-0.135 ± 0.097
19,AAAACGAG,-0.00059 ± 0.034
20,TATGATAA,0.0883 ± 0.068
21,GCTGGCTA,-0.249 ± 0.011
22,TCCCCGAA,0.0276 ± 0.02
23,CACGTCCC,-0.161 ± 0.028
24,CTCCTTAA,-0.0933 ± 0.1
25,ACCCTCTG,-0.181 ± 0.025

row,Sequence,PBM 8-mer E-score
1,CCTGCACC,-0.0811 ± 0.0012
2,ATGGCCGA,-0.0989 ± 0.12
3,GGTATACA,0.105 ± 0.011
4,AGTTCAAA,-0.0257 ± 0.13
5,AATGGCGT,0.0723 ± 0.025
6,GGATGGCA,0.267 ± 0.059
7,AGTCATTA,0.0586 ± 0.056
8,ACCCATAG,0.0412 ± 0.039
9,GTTGATGA,0.108 ± 0.0079
10,AGTTGGGA,-0.0331 ± 0.025
11,GGCCAAAC,-0.0918 ± 0.032
12,ATAGGTAA,0.0236 ± 0.0059
13,ACGAATGG,0.073 ± 0.041
14,ACGACGAC,-0.124 ± 0.0076
15,CAGTATGA,0.103 ± 0.036
16,AGTTATCC,0.119 ± 0.035
17,GCTGGCGA,-0.207 ± 0.015
18,AAGTGGGG,0.264 ± 0.032
19,CCCCACAG,-0.09771 ± 0.00011
20,ATATAATA,0.274 ± 0.044
21,ATTGCATG,0.13 ± 0.006
22,ACGTGCAC,0.281 ± 0.028

# — the supplement of paper PMC12636033
